# Experimental data taken from PubChem BioAssay (EPA / NIEHS).
# Inconclusive results are not listed. Activity calls are given as the source filed them. How the source made its calls: active means hit-call score of the fitted dose curve at least 0.9, where 1 is the maximum; inconclusive means response in the unintended direction; inactive means score below 0.9.
# How the values were obtained:
# [1] = target: human Peroxisome Proliferator-activated Receptor alpha (PPARa), PPARA (gene 5465) (UniProt Q07869); assay: ATG_PPARa_TRANS: Attagene TRANS-FACTORIAL HepG2 Assay for human Peroxisome Proliferator-activated Receptor alpha (PPARa) (AID 2283001)
# human Peroxisome Proliferator-activated Receptor alpha (PPARa), PPARA (gene 5465), sequence (Q07869 whole entry, looked up, the tested form may be a part): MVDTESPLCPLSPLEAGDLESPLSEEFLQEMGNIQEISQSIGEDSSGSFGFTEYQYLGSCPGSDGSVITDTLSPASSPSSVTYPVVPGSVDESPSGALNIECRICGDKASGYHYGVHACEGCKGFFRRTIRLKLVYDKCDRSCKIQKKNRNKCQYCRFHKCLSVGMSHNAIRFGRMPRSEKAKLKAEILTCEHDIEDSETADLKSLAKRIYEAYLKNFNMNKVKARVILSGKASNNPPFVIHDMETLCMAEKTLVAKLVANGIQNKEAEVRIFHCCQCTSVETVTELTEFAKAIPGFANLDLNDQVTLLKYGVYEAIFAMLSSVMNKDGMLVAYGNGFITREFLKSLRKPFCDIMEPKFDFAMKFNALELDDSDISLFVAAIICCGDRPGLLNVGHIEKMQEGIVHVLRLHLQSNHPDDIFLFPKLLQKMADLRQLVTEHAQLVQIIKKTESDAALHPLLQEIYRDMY
# Procedure, shortened: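 Transfected HepG2 cells treated with test chemical for 24 h. RNA isolated, reverse-transcribed with oligo(dT), PCR-amplified, FAM-labelled and HpaI-digested. Fragments sized by capillary electrophoresis; gain-of-signal fit relative to DMSO.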
# [2] = target: human Peroxisome Proliferator-activated Receptor delta (PPARd), PPARD (gene 5467) (UniProt Q03181); assay: ATG_PPARd_TRANS: Attagene TRANS-FACTORIAL HepG2 Assay for human Peroxisome Proliferator-activated Receptor delta (PPARd) (AID 2283002)
# human Peroxisome Proliferator-activated Receptor delta (PPARd), PPARD (gene 5467), sequence (Q03181 whole entry, looked up): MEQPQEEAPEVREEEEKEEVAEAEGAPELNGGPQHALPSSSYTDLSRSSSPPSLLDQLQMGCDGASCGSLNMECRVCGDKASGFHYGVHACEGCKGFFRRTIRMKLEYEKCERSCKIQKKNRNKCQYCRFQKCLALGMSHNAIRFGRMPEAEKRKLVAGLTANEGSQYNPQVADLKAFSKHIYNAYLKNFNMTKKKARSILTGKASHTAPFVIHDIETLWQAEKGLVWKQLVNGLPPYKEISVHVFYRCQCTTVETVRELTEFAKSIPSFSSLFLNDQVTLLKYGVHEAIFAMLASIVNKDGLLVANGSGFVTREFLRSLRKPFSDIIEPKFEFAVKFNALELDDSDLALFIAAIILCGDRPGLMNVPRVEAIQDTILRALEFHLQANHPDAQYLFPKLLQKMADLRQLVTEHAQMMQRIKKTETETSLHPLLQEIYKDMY
# Procedure, shortened: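 Cell-based TRANS reporter: HepG2, transient MRTU transfection, 24 h exposure. Readout = reporter mRNA (RT-PCR/CE, 6-FAM). Gain-of-signal fit vs DMSO control.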
# [3] = target: Peroxisome proliferator-activated receptor gamma (Homo sapiens) (UniProt P37231); assay: ATG_PPARg_TRANS: Attagene TRANS-FACTORIAL HepG2 Assay for human Peroxisome Proliferator-activated Receptor-gamma (PPARg) (AID 2283007)
# Procedure, shortened: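 Multiplexed reporter transcription units in HepG2, 24 h dosing, reporter transcripts quantified by fluorescent RT-PCR and capillary electrophoresis. Increase over DMSO scored.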
# [4] = target: Nuclear receptor subfamily 1 group I member 2 (Homo sapiens) (UniProt O75469); assay: ATG_PXR_TRANS: Attagene TRANS-FACTORIAL HepG2 Assay for human Pregnane X Receptor (PXR) (AID 2283008)
# Nuclear receptor subfamily 1 group I member 2 (Homo sapiens), sequence (O75469 whole entry, looked up, the tested form may be a part): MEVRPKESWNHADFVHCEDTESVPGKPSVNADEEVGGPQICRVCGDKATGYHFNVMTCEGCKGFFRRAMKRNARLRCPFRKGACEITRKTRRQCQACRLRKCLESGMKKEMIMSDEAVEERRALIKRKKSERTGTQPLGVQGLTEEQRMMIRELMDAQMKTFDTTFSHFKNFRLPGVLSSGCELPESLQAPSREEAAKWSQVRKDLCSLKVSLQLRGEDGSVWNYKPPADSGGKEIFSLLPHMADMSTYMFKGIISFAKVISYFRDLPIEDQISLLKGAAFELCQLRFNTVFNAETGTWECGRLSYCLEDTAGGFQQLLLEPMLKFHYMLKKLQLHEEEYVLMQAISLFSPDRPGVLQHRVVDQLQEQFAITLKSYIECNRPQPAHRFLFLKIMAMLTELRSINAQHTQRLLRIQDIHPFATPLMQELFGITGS
# Procedure, shortened: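 Transient HepG2 transfectants carrying multiplexed reporter transcription units; PXR activity read through a Gal4 chimera. 24 h exposure. RT-PCR/CE fluorescence; upward curve fit referenced to DMSO.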
# [5] = target: human Retinoic Acid Receptor gamma (RARg), RARG (gene 5916) (UniProt P13631); assay: ATG_RARg_TRANS: Attagene TRANS-FACTORIAL HepG2 Assay for human Retinoic Acid Receptor gamma (RARg) (AID 2283009)
# human Retinoic Acid Receptor gamma (RARg), RARG (gene 5916), sequence (P13631 whole entry, looked up, the tested form may be a part): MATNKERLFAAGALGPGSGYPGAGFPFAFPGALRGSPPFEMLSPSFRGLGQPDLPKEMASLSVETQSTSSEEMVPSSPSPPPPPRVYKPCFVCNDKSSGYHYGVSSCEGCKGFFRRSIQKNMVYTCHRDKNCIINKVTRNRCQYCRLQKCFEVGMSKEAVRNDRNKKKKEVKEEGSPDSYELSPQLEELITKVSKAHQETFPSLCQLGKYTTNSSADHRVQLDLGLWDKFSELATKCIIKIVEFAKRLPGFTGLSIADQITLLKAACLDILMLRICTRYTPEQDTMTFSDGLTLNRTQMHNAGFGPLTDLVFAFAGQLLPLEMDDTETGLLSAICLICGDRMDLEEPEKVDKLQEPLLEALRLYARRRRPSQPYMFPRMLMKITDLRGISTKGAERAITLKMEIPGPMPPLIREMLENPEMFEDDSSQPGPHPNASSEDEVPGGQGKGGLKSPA
# Procedure, shortened: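 Gain-of-signal relative to DMSO is reported from fluorescent capillary electrophoresis of RT-PCR reporter products. These came from HepG2 cells expressing transfected RARg-GAL4 chimeras with UAS reporters, harvested 24 h after dosing.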
# [6] = target: human RAR-related Orphan Receptor gamma (RORg), RORC (gene 6097) (UniProt P51449); assay: ATG_RORg_TRANS: Attagene TRANS-FACTORIAL HepG2 Assay for human RAR-related Orphan Receptor gamma (RORg) (AID 2283011)
# human RAR-related Orphan Receptor gamma (RORg), RORC (gene 6097), sequence (P51449 whole entry, looked up, the tested form may be a part): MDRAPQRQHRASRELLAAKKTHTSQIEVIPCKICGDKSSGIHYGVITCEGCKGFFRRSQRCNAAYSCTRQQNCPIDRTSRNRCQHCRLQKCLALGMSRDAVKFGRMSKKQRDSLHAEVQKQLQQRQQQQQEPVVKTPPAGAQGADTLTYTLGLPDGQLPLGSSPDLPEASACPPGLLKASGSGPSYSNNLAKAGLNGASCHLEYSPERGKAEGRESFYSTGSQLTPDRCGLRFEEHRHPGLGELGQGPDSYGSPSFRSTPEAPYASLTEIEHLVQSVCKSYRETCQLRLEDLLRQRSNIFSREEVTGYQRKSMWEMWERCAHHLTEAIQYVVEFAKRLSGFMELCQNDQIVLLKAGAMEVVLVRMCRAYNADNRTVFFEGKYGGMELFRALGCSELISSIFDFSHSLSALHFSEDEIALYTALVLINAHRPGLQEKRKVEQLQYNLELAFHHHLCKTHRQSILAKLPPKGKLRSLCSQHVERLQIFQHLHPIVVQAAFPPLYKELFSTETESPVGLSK
# Procedure, shortened: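 Reporter transcripts from a transfected RORg-GAL4 chimera in HepG2 cells were quantified 24 h after dosing by RT-PCR, 6-FAM labelling, HpaI digestion and capillary electrophoresis; increases over DMSO baseline were fitted.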
# [7] = target: human Thyroid Receptor alpha (THRa1), THRA (gene 7067) (UniProt P10827); assay: ATG_THRa1_TRANS: Attagene TRANS-FACTORIAL HepG2 Assay for human Thyroid Receptor alpha (THRa1) (AID 2283014)
# human Thyroid Receptor alpha (THRa1), THRA (gene 7067), sequence (P10827 whole entry, looked up, the tested form may be a part): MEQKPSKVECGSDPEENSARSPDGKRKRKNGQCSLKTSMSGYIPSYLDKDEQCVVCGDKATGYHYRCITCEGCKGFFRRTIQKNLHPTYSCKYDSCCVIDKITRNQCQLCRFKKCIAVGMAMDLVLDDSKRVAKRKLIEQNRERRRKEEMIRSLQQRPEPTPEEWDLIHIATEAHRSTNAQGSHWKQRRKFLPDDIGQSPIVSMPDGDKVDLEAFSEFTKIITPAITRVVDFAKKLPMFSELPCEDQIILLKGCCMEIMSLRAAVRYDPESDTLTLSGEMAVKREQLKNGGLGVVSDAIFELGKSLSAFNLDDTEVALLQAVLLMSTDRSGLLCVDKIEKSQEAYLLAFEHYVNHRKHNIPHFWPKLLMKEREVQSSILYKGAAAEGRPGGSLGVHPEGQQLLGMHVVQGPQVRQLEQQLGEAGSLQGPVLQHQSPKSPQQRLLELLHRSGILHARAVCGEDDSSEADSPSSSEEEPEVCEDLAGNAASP
# Procedure, shortened: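 Transcripts from GAL4-UAS-driven reporters, measured after 24 h compound exposure by RT-PCR plus capillary electrophoresis of 6-FAM-labeled fragments, were fitted for gain of signal relative to DMSO. Cells: transiently transfected HepG2 expressing NR-Gal4 chimeras.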
# [8] = target: Retinoic acid receptor alpha (Homo sapiens) (UniProt P10276); assay: ATG_RARa_TRANS: Attagene TRANS-FACTORIAL HepG2 Assay for human Retinoic Acid Receptor alpha (RARa) (AID 2283005)
# Retinoic acid receptor alpha (Homo sapiens), sequence (P10276 whole entry, looked up, the tested form may be a part): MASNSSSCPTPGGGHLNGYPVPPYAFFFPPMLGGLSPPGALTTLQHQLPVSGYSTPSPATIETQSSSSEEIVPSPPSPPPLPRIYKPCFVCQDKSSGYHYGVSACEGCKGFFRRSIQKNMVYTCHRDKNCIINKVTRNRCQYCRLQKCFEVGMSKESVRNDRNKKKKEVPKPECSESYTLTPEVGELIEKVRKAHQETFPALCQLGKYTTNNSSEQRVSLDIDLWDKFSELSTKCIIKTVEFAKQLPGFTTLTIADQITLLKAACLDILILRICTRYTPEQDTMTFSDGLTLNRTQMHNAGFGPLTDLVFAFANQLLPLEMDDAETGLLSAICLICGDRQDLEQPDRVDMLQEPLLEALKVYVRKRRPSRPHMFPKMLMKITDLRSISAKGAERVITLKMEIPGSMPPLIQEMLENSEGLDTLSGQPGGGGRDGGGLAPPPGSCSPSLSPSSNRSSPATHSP
# Procedure, shortened: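 Reporter transcripts, measured by RT-PCR with fluorescent labeling and capillary electrophoresis after 24 h dosing, reflect activity of an exogenous human RARa–GAL4 fusion in transiently transfected HepG2. Fitted for increase relative to DMSO.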
# [9] = target: Retinoic acid receptor RXR-alpha (Homo sapiens) (UniProt P19793); assay: ATG_RXRa_TRANS: Attagene TRANS-FACTORIAL HepG2 Assay for human Retinoid X Receptor alpha (RXRa) (AID 2283012)
# Retinoic acid receptor RXR-alpha (Homo sapiens), sequence (P19793 whole entry, looked up, the tested form may be a part): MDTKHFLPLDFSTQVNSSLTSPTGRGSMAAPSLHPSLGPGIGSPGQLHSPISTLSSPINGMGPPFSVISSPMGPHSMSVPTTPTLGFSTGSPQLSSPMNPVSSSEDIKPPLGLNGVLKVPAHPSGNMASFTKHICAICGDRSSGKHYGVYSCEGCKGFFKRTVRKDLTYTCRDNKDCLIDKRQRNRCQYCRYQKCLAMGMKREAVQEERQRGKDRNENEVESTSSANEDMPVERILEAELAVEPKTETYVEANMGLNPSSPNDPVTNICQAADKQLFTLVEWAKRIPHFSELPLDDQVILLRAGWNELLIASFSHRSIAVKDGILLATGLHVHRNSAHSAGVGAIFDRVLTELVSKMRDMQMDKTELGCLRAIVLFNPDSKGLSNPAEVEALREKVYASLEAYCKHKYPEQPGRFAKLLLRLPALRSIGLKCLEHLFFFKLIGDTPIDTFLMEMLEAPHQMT
# Procedure, shortened: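 Chimeric NR-GAL4 trans-activation in HepG2, 24 h treatment; reporter transcripts quantified by fluorescence on capillary electrophoresis, analysed for upward change from DMSO.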
# [10] = target: human Retinoic Acid Receptor beta (RARb), RARB (gene 5915) (UniProt P10826); assay: ATG_RARb_TRANS: Attagene TRANS-FACTORIAL HepG2 Assay for human Retinoic Acid Receptor beta (AID 2283004)
# human Retinoic Acid Receptor beta (RARb), RARB (gene 5915), sequence (P10826 whole entry, looked up, the tested form may be a part): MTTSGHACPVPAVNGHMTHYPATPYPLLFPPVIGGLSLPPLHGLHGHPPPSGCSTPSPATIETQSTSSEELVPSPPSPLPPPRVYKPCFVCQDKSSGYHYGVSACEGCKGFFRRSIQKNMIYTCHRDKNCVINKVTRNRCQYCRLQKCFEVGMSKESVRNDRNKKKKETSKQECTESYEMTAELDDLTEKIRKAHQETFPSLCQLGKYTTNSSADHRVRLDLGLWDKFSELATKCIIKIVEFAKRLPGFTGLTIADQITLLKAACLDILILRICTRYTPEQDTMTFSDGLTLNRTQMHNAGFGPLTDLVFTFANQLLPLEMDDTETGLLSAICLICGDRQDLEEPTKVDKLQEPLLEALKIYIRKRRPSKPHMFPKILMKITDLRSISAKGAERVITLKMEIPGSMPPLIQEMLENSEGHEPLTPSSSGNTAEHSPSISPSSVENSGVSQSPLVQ
# Procedure, shortened: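 Induction of reporter mRNA from a chimeric RARb-Gal4 construct was measured by RT-PCR, FAM labelling, HpaI digestion and capillary electrophoresis. Measurements followed 24 h compound treatment of transiently transfected human HepG2 liver cells, with DMSO as baseline.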
# [11] = target: human Retinoid X Receptor beta (RXRb), RXRB (gene 6257) (UniProt P28702); assay: ATG_RXRb_TRANS: Attagene TRANS-FACTORIAL HepG2 Assay for human Retinoid X Receptor beta (RXRb) (AID 2283013)
# human Retinoid X Receptor beta (RXRb), RXRB (gene 6257), sequence (P28702 whole entry, looked up, the tested form may be a part): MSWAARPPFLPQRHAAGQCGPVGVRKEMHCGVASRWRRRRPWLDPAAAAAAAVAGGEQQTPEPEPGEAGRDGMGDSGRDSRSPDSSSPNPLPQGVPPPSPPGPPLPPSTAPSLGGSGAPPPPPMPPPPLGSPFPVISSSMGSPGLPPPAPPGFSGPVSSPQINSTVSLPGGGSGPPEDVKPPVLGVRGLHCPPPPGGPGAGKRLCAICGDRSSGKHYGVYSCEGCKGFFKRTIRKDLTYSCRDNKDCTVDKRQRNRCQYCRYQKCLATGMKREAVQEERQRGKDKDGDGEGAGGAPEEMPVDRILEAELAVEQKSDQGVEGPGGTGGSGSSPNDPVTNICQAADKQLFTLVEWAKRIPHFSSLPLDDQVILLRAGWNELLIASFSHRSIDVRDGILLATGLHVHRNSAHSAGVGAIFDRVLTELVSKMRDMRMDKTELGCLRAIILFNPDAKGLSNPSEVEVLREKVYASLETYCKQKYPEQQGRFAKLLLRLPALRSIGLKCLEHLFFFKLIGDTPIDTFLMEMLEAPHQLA
# Procedure, shortened: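 After a 24 h incubation with test chemical, transfected HepG2 cells carrying NR-Gal4 fusions and GAL4-UAS reporter transcription units yield RNA whose reporter cDNA is FAM-labelled, HpaI-cut and sized by capillary electrophoresis; increases over DMSO are scored.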
structure (smiles),measurement,setting,value
O=NN1CCCC1,outcome,[1],inactive
same,outcome,[2],inactive
same,outcome,[3],inactive
same,outcome,[4],inactive
same,outcome,[5],inactive
same,outcome,[6],inactive
same,outcome,[7],inactive
CCOC(=O)c1ccccc1N,outcome,[1],inactive
same,outcome,[3],inactive
same,outcome,[4],inactive
same,outcome,[6],inactive
same,outcome,[7],inactive
Cc1ccc(C(=O)Cl)cc1,outcome,[1],inactive
same,outcome,[8],inactive
same,outcome,[3],inactive
same,outcome,[6],inactive
same,outcome,[9],inactive
CCCCc1ccc(O)cc1,outcome,[1],inactive
same,outcome,[2],inactive
same,outcome,[10],inactive
same,AC50,[3],57.1 µM (active)
same,outcome,[4],inactive
same,outcome,[5],inactive
same,outcome,[9],inactive
same,AC50,[11],64.2 µM (active)
CC(C)(C)N(NC(=O)c1ccc(Cl)cc1)C(=O)c1ccccc1,outcome,[3],inactive
same,outcome,[4],inactive
same,outcome,[5],inactive
same,outcome,[11],inactive
Cn1[nH]nnc1=S,outcome,[1],inactive
same,outcome,[10],inactive
same,outcome,[8],inactive
same,outcome,[4],inactive
same,outcome,[9],inactive
C=C(C)C(=O)OCC1CO1 (centres undefined),outcome,[8],inactive
same,outcome,[3],inactive
Clc1ccc(Oc2ccccc2)cc1,outcome,[1],inactive
same,outcome,[2],inactive
same,outcome,[10],inactive
same,outcome,[3],inactive
same,outcome,[4],inactive
same,outcome,[9],inactive
same,AC50,[11],100 µM (active)
same,outcome,[7],inactive
CC(O)C#N (centres undefined),outcome,[2],inactive
same,outcome,[10],inactive
same,outcome,[3],inactive
same,outcome,[6],inactive
same,outcome,[9],inactive
same,outcome,[7],inactive
COC(N)=O,outcome,[2],inactive
same,outcome,[3],inactive
same,outcome,[9],inactive
same,outcome,[7],inactive
CNC(=O)Oc1ccc(N(C)C)c(C)c1,outcome,[2],inactive
same,outcome,[3],inactive
same,outcome,[4],inactive
same,outcome,[9],inactive
same,outcome,[11],inactive
O=[N+]([O-])c1cc(Cl)ccc1Cl,outcome,[2],inactive
same,AC50,[3],16.1 µM (active)
same,outcome,[4],inactive
same,outcome,[9],inactive
same,outcome,[11],inactive
same,outcome,[7],inactive
CCCCN(CC)C(=O)SCCC,outcome,[2],inactive
same,outcome,[3],inactive
same,outcome,[4],inactive
same,outcome,[5],inactive
same,outcome,[6],inactive
same,AC50,[11],59.1 µM (active)
Nc1ccc(Sc2ccc(N)cc2)cc1,AC50,[3],57.1 µM (active)
same,AC50,[4],50.6 µM (active)
same,outcome,[6],inactive
same,outcome,[9],inactive
same,outcome,[11],inactive
NNC(N)=S,outcome,[2],inactive
same,outcome,[3],inactive
same,outcome,[6],inactive
same,outcome,[9],inactive
same,outcome,[11],inactive
CC(=O)c1ccc(-c2ccccc2)cc1,outcome,[1],inactive
same,outcome,[2],inactive
same,outcome,[3],inactive
same,AC50,[4],24.7 µM (active)
same,outcome,[6],inactive
same,outcome,[9],inactive
same,outcome,[11],inactive
same,outcome,[7],inactive
CC(=O)CCc1ccc2c(c1)OCO2,outcome,[1],inactive
same,outcome,[2],inactive
same,outcome,[8],inactive
same,outcome,[3],inactive
same,outcome,[4],inactive
same,outcome,[9],inactive
same,outcome,[11],inactive
N#Cc1ccc(O)cc1,outcome,[10],inactive
same,outcome,[6],inactive
same,outcome,[9],inactive
same,outcome,[11],inactive
same,outcome,[7],inactive
CC1=C(C(=O)Nc2ccccc2)S(=O)(=O)CCO1,outcome,[1],inactive
same,outcome,[2],inactive
same,AC50,[3],1.9 µM (active)
same,outcome,[4],inactive
same,outcome,[9],inactive
N#C/C=C/c1ccccc1,outcome,[1],inactive
same,outcome,[2],inactive
same,AC50,[3],10.1 µM (active)
same,outcome,[4],inactive
same,outcome,[5],inactive
same,outcome,[6],inactive
same,outcome,[11],inactive
same,outcome,[7],inactive
